Results published in the supplement of paper PMC10849652.
Targets with a hit are over-represented here; the source holds about 7,900 in all. About 0.6% of all pairs of compound and target were hits.

What was measured:
Assay in all cases: log2 fold change, soluble protein after heating vs DMSO (PISA); higher = thermal stabilisation; K562 cells, 10 uM, 30 min; active = over 0.2 and 3.5 SD of the protein, either way, in both replicates (recomputed)
[1] = compound: CS(=O)(=O)c1ccc(-c2cnc(N)c(C(=O)Nc3ccccc3)n2)cc1
In short: (§1)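 K562 cells at 2×10^6 cells/mL were exposed to 10 μM compound for 30 min, then aliquots were heated for 3 min across 48°C-58°C, pooled, and extracted in PBS containing 0.5% NP-40 at 4°C. The supernatant after 21,000xg for 90 min was taken as soluble protein and measured by TMTpro 16plex LC-MS/MS with channel sums equalised. Thermal stability is reported relative to control samples, with values from duplicates. Fold changes are given on a log2 scale.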

crizotinib = compound: C[C@@H](Oc1cc(-c2cnn(C3CCNCC3)c2)cnc1N)c1c(Cl)ccc(F)c1Cl [crizotinib]
In short: as §1

[2] = compound: C[C@@H]1COCCN1C2=NC(=NC(=C2)C3(CC3)S(=O)(=O)C)C4=C5C=CNC5=CC=C4
In short: as §1

[3] = compound: C[C@H](C1=CC=C(C=C1)C(=O)NC2=C3C=CNC3=NC=C2)N
In short: as §1

duvelisib = compound: C[C@H](Nc1ncnc2nc[nH]c12)c1cc2cccc(Cl)c2c(=O)n1-c1ccccc1 [duvelisib]
In short: as §1

gandotinib = compound: Cc1cc(Nc2cc(CN3CCOCC3)c3nc(C)c(Cc4ccc(Cl)cc4F)n3n2)n[nH]1 [gandotinib]
In short: as §1

tozasertib = compound: Cc1cc(Nc2cc(N3CCN(C)CC3)nc(Sc3ccc(NC(=O)C4CC4)cc3)n2)n[nH]1 [tozasertib]
In short: as §1

[4] = compound: Cc1cc(SCc2sc(-c3ccc(C(F)(F)F)cc3)nc2C)ccc1OCC(=O)O
In short: as §1

doramapimod = compound: Cc1ccc(-n2nc(C(C)(C)C)cc2NC(=O)Nc2ccc(OCCN3CCOCC3)c3ccccc23)cc1 [doramapimod]
In short: as §1

ispinesib = compound: Cc1ccc(C(=O)N(CCCN)[C@@H](c2nc3cc(Cl)ccc3c(=O)n2Cc2ccccc2)C(C)C)cc1 [ispinesib]
In short: as §1

bafetinib = compound: Cc1ccc(NC(=O)c2ccc(CN3CC[C@H](N(C)C)C3)c(C(F)(F)F)c2)cc1Nc1nccc(-c2cncnc2)n1 [bafetinib]
In short: as §1

[5] = compound: Cc1cccc(CC(=O)N2CCc3c2ccc(-c2cn(C)c4ncnc(N)c24)c3F)n1
In short: as §1

nilotinib = compound: Cc1cn(-c2cc(NC(=O)c3ccc(C)c(Nc4nccc(-c5cccnc5)n4)c3)cc(C(F)(F)F)c2)cn1 [nilotinib]
In short: as §1

[6] = compound: Cc1nc(Nc2n[nH]c3c2CN(C(=O)N[C@H](CN(C)C)c2ccccc2)C3(C)C)c2sccc2n1
In short: as §1

dasatinib = compound: Cc1nc(Nc2ncc(C(=O)Nc3c(C)cccc3Cl)s2)cc(N2CCN(CCO)CC2)n1 [dasatinib]
In short: as §1

[7] = compound: Cc1ncc(-c2ccnc(Nc3ccc(S(C)(=O)=O)cc3)n2)n1C(C)C
In short: as §1

[8] = compound: Cn1cc(-c2ccc3c(c2)CCN3C(=O)Cc2cccc(C(F)(F)F)c2)c2c(N)ncnc21
In short: as §1

[9] = compound: Cn1cc(-c2ccc3nnc(C(F)(F)c4ccc5ncccc5c4)n3n2)cn1
In short: as §1

tipifarnib = compound: Cn1cncc1[C@@](N)(c1ccc(Cl)cc1)c1ccc2c(c1)c(-c1cccc(Cl)c1)cc(=O)n2C [tipifarnib]
In short: as §1

mubritinib = compound: FC(F)(F)c1ccc(/C=C/c2nc(COc3ccc(CCCCn4ccnn4)cc3)co2)cc1 [mubritinib]
In short: as §1

Measured: log2 fold change

AKR1C3 (UniProt P42330)
Sequence of UniProt P42330 (P42330 whole entry, looked up): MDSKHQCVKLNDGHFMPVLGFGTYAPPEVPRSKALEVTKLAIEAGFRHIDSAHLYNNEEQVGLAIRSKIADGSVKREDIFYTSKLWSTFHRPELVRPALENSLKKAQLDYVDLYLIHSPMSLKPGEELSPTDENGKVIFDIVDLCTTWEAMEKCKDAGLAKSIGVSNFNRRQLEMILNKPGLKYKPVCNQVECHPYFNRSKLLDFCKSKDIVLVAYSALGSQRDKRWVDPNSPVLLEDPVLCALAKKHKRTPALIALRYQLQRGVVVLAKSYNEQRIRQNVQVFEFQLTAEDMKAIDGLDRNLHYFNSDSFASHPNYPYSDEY
active: [9] 0.557 | tipifarnib 0.862
inactive: [1] -0.101 | crizotinib 0.028 | [2] -0.009 | [3] -0.035 | duvelisib 0.23 | gandotinib 0.005 | tozasertib -0.059 | [4] 0.078 | doramapimod -0.012 | ispinesib 0.371 | bafetinib 0.018 | [5] -0.03 | nilotinib 0.025 | [6] 0.004 | dasatinib -0.038 | [7] 0.078 | [8] 0.068 | mubritinib -0.147

BST2 (UniProt Q10589)
Sequence of UniProt Q10589 (Q10589 whole entry, looked up): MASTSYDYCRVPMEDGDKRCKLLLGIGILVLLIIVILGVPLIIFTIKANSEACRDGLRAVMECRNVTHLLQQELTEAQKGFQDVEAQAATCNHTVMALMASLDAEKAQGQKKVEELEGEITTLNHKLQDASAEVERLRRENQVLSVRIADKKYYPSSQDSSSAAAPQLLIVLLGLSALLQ
inactive: [1] -0.023 | crizotinib 0.066 | [2] 0.006 | [3] -0.055 | duvelisib -0.004 | gandotinib -0.016 | tozasertib -0.009 | [4] -0.074 | doramapimod 0.023 | ispinesib -0.078 | bafetinib 0.061 | [5] -0.009 | nilotinib 0.048 | [6] -0.059 | dasatinib -0.016 | [7] -0.096 | [8] -0.052 | [9] 0.029 | tipifarnib 0.036 | mubritinib -0.015

BRIX1 (UniProt Q8TDN6)
Sequence of UniProt Q8TDN6 (Q8TDN6 whole entry, looked up): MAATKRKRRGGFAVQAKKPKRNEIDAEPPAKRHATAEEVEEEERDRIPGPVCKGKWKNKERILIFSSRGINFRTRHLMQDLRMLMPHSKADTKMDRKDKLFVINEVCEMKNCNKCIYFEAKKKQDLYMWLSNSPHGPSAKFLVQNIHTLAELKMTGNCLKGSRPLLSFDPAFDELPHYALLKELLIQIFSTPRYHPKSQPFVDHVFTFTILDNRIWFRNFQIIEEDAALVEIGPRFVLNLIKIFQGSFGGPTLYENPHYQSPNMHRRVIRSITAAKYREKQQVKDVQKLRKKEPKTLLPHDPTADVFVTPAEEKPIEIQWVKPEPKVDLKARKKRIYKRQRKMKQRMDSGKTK
inactive: [1] -0.027 | crizotinib -0.097 | [2] -0.292 | [3] 0.318 | duvelisib -0.117 | gandotinib 0.056 | tozasertib 0.196 | [4] 0.093 | doramapimod 0.288 | ispinesib 0.166 | bafetinib 0.386 | [5] -0.033 | nilotinib 0.085 | [6] -0.077 | dasatinib 0.109 | [7] -0.013 | [8] -0.494 | [9] -0.138 | tipifarnib 0.158 | mubritinib -0.206

ATOX1 (UniProt O00244)
Sequence of UniProt O00244 (O00244 whole entry, looked up): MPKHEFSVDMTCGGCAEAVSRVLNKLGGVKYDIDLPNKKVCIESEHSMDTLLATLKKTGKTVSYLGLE
inactive: [1] -0.051 | crizotinib -0.057 | [2] 0.235 | [3] -0.269 | duvelisib 0.144 | gandotinib 0.068 | tozasertib 0.038 | [4] -0.071 | doramapimod 0.051 | ispinesib 0.212 | bafetinib -0.02 | [5] 0.043 | nilotinib 0.047 | [6] 0.036 | dasatinib 0.161 | [7] -0.009 | [8] 0.174 | [9] -0.084 | mubritinib 0.004
active: tipifarnib -0.404

ATP13A2 (UniProt Q9NQ11)
inactive: [1] -0.012 | crizotinib -0.214 | [2] 0.031 | [3] 0.008 | duvelisib 0.105 | gandotinib 0.01 | tozasertib -0.006 | [4] 0.018 | doramapimod 0.025 | bafetinib -0.002 | [5] 0.001 | nilotinib 0.01 | [6] 0.014 | dasatinib -0.007 | [7] 0.018 | [8] 0.045 | [9] 0.069 | tipifarnib 0.06 | mubritinib 0.108
active: ispinesib -0.363

ATP5ME (UniProt P56385)
Sequence of UniProt P56385 (P56385 whole entry, looked up): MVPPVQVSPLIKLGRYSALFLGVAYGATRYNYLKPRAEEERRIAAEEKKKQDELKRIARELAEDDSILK
inactive: [1] -0.016 | crizotinib 0.101 | [2] 0.102 | [3] -0.046 | duvelisib 0 | gandotinib 0.001 | tozasertib 0.008 | [4] -0.016 | doramapimod 0.033 | ispinesib 0.078 | bafetinib -0.071 | [5] -0.051 | nilotinib 0.022 | [6] 0.008 | dasatinib 0.084 | [7] -0.046 | [8] 0.001 | [9] 0.103 | tipifarnib -0.031 | mubritinib 0.023

ADD1 isoform 3 (UniProt P35611)
Sequence of UniProt P35611 (P35611 whole entry, looked up): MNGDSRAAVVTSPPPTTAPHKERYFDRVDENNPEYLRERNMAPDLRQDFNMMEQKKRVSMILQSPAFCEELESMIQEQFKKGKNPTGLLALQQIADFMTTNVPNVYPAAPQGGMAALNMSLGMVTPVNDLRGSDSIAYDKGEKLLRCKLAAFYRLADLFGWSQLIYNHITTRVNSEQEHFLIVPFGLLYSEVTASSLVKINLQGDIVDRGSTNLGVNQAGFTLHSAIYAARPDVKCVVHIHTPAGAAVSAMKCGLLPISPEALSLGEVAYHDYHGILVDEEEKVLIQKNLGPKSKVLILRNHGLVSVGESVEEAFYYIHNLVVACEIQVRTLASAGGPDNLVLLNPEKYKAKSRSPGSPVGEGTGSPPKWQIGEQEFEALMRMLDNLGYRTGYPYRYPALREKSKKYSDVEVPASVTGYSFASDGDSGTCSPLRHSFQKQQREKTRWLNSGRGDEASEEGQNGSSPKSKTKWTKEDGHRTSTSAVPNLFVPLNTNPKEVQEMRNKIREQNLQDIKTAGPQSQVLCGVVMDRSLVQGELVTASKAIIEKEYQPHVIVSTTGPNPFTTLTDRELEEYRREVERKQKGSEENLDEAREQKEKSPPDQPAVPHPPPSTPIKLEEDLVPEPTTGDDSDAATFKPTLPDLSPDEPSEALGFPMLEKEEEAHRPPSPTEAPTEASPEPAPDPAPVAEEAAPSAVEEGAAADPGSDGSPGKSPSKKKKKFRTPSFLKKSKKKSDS
inactive: [1] 0.018 | crizotinib 0.005 | [2] -0.011 | [3] -0.109 | duvelisib 0.011 | gandotinib -0.054 | tozasertib -0.008 | [4] -0.015 | doramapimod 0.001 | ispinesib 0.045 | bafetinib -0.018 | [5] 0.068 | nilotinib 0.014 | [6] -0.02 | dasatinib 0.041 | [7] -0.093 | [8] 0.009 | [9] 0.014 | tipifarnib 0.015 | mubritinib 0.033

ATL2 (UniProt Q8NHH9)
Sequence of UniProt Q8NHH9 (Q8NHH9 whole entry, looked up): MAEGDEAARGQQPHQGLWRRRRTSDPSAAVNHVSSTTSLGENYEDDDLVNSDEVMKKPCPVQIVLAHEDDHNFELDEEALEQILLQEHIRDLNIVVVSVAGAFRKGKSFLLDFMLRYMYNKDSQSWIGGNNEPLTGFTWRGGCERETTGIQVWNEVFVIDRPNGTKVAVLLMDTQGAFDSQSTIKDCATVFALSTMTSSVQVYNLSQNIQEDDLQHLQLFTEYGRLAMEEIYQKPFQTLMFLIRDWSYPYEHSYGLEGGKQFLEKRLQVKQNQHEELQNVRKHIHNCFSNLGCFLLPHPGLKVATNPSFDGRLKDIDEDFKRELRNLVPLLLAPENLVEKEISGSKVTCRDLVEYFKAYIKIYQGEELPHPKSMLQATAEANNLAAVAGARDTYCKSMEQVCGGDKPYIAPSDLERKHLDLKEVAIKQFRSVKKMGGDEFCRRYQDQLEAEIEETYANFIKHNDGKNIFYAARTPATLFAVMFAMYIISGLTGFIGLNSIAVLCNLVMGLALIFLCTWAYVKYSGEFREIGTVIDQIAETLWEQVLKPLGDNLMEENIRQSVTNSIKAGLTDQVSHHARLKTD
active: ispinesib 0.376
inactive: [1] 0.078 | crizotinib -0.031 | [2] -0.003 | [3] -0.014 | duvelisib 0.052 | gandotinib -0.035 | tozasertib -0.062 | [4] 0.056 | doramapimod -0.018 | bafetinib 0.026 | [5] 0.034 | nilotinib 0.081 | [6] -0.008 | dasatinib -0.129 | [7] 0.031 | [8] 0.083 | [9] 0.18 | tipifarnib -0.014 | mubritinib 0.104

ATP1A4 (UniProt Q13733)
Sequence of UniProt Q13733 (Q13733 whole entry, looked up): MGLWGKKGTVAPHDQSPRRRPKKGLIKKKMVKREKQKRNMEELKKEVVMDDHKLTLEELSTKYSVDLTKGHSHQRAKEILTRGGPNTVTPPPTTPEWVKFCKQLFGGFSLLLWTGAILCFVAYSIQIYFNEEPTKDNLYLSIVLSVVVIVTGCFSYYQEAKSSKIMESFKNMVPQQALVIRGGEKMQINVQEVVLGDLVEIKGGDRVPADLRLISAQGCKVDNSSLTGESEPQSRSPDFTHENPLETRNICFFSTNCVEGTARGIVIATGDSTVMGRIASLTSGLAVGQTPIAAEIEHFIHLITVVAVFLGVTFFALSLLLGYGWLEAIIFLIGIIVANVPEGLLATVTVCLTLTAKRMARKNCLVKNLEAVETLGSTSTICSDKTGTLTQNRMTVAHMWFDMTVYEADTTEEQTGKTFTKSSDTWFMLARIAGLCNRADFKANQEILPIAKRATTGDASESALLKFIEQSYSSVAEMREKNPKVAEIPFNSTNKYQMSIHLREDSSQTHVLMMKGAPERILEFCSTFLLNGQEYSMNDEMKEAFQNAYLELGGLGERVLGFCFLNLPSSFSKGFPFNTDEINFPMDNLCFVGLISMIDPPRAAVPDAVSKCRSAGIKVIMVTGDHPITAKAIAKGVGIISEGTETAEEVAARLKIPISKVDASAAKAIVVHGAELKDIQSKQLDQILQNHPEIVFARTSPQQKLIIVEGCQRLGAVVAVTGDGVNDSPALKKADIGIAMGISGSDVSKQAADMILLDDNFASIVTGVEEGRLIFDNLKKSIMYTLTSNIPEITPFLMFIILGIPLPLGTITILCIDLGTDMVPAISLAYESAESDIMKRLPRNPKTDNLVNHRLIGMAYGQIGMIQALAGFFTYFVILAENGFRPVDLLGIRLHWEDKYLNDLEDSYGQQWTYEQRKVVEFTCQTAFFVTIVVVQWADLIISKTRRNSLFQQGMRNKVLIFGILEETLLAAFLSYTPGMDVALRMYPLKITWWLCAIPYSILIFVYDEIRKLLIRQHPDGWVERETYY
inactive: [1] -0.013 | crizotinib 0.091 | [2] -0.067 | [3] -0.066 | duvelisib 0.174 | gandotinib -0.026 | tozasertib -0.053 | [4] 0.038 | doramapimod -0.086 | ispinesib 0.032 | bafetinib 0.038 | [5] 0.036 | nilotinib 0.058 | [6] -0.041 | dasatinib 0.076 | [7] 0.033 | [8] 0.028 | [9] -0.041 | tipifarnib -0.039 | mubritinib 0.001

ACIN1 (UniProt Q9UKV3)
active: [6] -0.444
inactive: [1] -0.011 | crizotinib -0.014 | [2] 0.068 | [3] -0.12 | duvelisib 0.005 | gandotinib 0.01 | tozasertib -0.003 | [4] 0.002 | doramapimod 0.029 | ispinesib 0.007 | bafetinib 0.022 | [5] -0.037 | nilotinib 0.086 | dasatinib 0.016 | [7] -0.065 | [8] 0.117 | [9] -0.027 | tipifarnib 0.026 | mubritinib 0.049

AP2B1 isoform 2 (UniProt P63010)
Sequence of UniProt P63010 (P63010 whole entry, looked up): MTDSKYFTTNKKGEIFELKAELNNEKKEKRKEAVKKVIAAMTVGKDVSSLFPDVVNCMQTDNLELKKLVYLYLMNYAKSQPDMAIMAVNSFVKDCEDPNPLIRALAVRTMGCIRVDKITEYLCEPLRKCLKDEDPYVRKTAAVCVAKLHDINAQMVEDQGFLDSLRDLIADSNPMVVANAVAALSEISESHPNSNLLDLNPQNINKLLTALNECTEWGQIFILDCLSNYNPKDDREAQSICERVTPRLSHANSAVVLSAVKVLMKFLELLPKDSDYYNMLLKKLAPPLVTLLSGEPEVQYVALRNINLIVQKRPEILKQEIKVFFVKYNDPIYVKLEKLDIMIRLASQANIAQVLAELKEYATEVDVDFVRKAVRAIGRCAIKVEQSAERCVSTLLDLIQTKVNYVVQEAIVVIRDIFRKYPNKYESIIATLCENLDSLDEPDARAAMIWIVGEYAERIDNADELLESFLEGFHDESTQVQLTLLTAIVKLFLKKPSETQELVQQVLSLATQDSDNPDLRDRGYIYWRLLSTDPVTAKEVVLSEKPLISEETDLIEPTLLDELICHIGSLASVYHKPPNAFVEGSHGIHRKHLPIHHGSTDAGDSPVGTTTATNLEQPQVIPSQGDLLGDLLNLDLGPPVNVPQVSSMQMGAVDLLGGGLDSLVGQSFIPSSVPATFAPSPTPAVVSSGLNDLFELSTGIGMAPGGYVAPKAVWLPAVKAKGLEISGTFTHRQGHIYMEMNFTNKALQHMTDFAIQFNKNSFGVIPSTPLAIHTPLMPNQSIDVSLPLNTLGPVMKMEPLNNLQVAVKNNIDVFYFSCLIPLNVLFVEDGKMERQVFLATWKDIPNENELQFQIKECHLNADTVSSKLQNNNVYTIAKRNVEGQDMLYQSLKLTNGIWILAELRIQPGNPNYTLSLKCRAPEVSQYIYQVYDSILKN
inactive: [1] 0.022 | crizotinib -0.029 | [2] -0.005 | [3] -0.161 | duvelisib 0.004 | gandotinib 0.016 | tozasertib -0.056 | [4] 0.007 | doramapimod -0.006 | ispinesib 0.014 | bafetinib 0.024 | [5] -0.01 | nilotinib -0.019 | [6] 0.019 | dasatinib 0.035 | [7] -0.032 | [8] -0.029 | [9] 0.004 | tipifarnib -0.014 | mubritinib -0.01

APOB (UniProt P04114)
inactive: [1] 0.066 | crizotinib -0.443 | [2] 0.083 | [3] -0.203 | duvelisib 0.003 | gandotinib -0.198 | tozasertib -0.085 | [4] 0.007 | doramapimod -0.288 | bafetinib -0.316 | [5] 0.032 | nilotinib -0.132 | [6] 0.013 | dasatinib -0.213 | [7] 0.051 | [8] 0.071 | [9] -0.021 | tipifarnib -0.203 | mubritinib 0.011
active: ispinesib -0.55

BRAP (UniProt Q7Z569)
inactive: [1] 0.027 | crizotinib -0.205 | [2] 0.008 | [3] -0.01 | duvelisib -0.046 | gandotinib -0.024 | tozasertib 0.072 | [4] 0.093 | doramapimod 0.081 | ispinesib -0.089 | bafetinib 0.026 | [5] 0.017 | nilotinib -0.087 | [6] -0.186 | dasatinib -0.097 | [7] -0.116 | [8] -0.067 | [9] -0.066 | tipifarnib -0.04 | mubritinib 0.056

ATP23 (UniProt Q9Y6H3)
Sequence of UniProt Q9Y6H3 (Q9Y6H3 whole entry, looked up): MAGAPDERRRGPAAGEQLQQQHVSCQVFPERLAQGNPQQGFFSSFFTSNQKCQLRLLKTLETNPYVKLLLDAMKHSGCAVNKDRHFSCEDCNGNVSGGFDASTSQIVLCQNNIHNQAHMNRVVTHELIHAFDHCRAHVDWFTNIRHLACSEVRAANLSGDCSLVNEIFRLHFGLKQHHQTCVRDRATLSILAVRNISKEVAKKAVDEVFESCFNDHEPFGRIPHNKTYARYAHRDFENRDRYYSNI
inactive: [1] -0.002 | crizotinib -0.116 | [2] 0.044 | [3] 0.072 | duvelisib -0.124 | gandotinib -0.128 | tozasertib 0.002 | [4] 0.046 | doramapimod -0.051 | ispinesib -0.188 | bafetinib -0.1 | [5] -0.015 | nilotinib -0.092 | [6] 0.067 | dasatinib 0.041 | [7] -0.011 | [8] -0.097 | [9] 0.023 | tipifarnib 0.081 | mubritinib 0.033

ARL6IP6 (UniProt Q8N6S5)
inactive: [1] 0.046 | crizotinib -0.016 | [2] 0.017 | [3] -0.042 | duvelisib -0.005 | gandotinib -0.008 | tozasertib -0.22 | [4] -0.042 | doramapimod 0.03 | ispinesib 0.175 | bafetinib -0.096 | [5] 0.024 | nilotinib -0.027 | [6] 0.019 | dasatinib 0.098 | [7] 0.036 | [8] 0.012 | [9] -0.186 | tipifarnib -0.054 | mubritinib 0.04

AUP1 (UniProt Q9Y679)
Sequence of UniProt Q9Y679 (Q9Y679 whole entry, looked up): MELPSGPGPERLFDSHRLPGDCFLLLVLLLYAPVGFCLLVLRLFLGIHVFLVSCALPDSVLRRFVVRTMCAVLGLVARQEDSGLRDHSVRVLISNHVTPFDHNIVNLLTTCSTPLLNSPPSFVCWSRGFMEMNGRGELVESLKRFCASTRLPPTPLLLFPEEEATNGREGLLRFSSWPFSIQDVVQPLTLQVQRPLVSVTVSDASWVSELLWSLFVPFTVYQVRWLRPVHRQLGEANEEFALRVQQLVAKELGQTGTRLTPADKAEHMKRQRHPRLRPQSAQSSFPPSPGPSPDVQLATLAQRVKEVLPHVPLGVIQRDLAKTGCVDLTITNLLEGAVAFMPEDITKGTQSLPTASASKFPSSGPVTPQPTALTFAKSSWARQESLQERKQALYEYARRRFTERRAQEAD
active: ispinesib -0.41
inactive: [1] -0.032 | crizotinib -0.123 | [2] 0.071 | [3] -0.015 | duvelisib -0.05 | gandotinib -0.181 | tozasertib -0.012 | [4] 0.06 | doramapimod -0.033 | bafetinib -0.023 | [5] 0.11 | nilotinib -0.102 | [6] -0.055 | dasatinib -0.097 | [7] 0.018 | [8] 0.01 | [9] -0.03 | tipifarnib -0.106 | mubritinib 0.033
